These results are taken from PubChem BioAssay AID1508648 (National Center for Advancing Translational Sciences (NCATS), 2021).

Molecules are shown by their SMILES. Results filed as inconclusive are left out. A call without a number means that no potency is given here. Calls of active or inactive are those of the source. The call rests on the fitted dose curve; in most records, active means well fitted cell-killing curve with a large enough effect; inconclusive means small, poorly fitted or top-dose-only effect, or effect the other way; inactive means flat fitted curve, though single readings scatter.

The experiment is described as follows: Cell viability assay in S16 Pmp22-HiBiT cells - Confirmatory screen. Conditions: S16 Schwann Pmp22-HiBiT viability, CellTiter-Glo, 24 h; series mostly up to 27.9 µM. From the text: Assay Provider: Jim Inglese Ph.D. National Center for Advancing Translational Science, National Institutes of Health, Rockville, MD CMT is a heterogeneous group of neurological disorders that affect approximately 1 in 2,500 people. In particular, the most common form of CMT, CMT1A is genetically linked to the duplication of the PMP22 gene which leads to Schwann cell overexpression, thus manifesting itself as a typical case of dose-sensitive diseases. To identify small molecule compounds that can mediate the expression of PMP22 we developed a phenotypic assay screening strategy by utilizing genome editing techniques to construct Schwann cell lines containing novel reporter technology to monitor the transcriptional or translational regulation of PMP22. For high sensitivity we use a bioluminescent reporter system embedded in the 3' UTR of the PMP22 gene (S16(c9) Pmp22-F2sN) to identify compounds that inhibit gene expression. […] We can further discriminate the effect of all transcriptionally active molecules on PMP22 translation or stability with an assay that incorporates a short NLuc peptide (HiBiT) at the C-terminus of expressed PMP22 (S16(f8) PMP22-HiBiT) allowing alpha complementation and luminescence detection of membrane-associated PMP22 protein. These assays were screened against the NCATS Sytravon Library Collection. Miniaturization of these assays to 1536-well plate format for quantitative high throughput screening (qHTS) yielded rich data sets immediately from the qHTS assay (S16(c9) Pmp22-F2sN), when compared with data from a cell viability assay (Cell TiterGlo) to identify compounds that decreased the output signals through cellular toxicity to streamline the selection process of actives for subsequent characterization using the HiBiT assay (S16(f8) PMP22-HiBiT).
Cell viability assay in S16 Pmp22-HiBiT cells PROTOCOL TABLE (format as described by Inglese J, Shamu CE and Guy RK. 2007) SEQUENCE No. (e.g., 1, 2, 3, etc.); PARAMETER (e.g., Cells, Incubation, Reagent, etc.); VALUE and DESCRIPTION. 1. Cells. Add 500-1,000 cells in 4 uL in growth media (DMEM High Glucose, No Phenol Red media + 10% heat-inactivated FBS + 1% Pen/Strep supplemented media) per well into Greiner 1536-well white/solid bottom high base, TC-treated plates. 2. Compounds. Library compounds and controls added at 23nL per well, transferred by Pin Tool. 3. Incubation. Incubate plates at 37C, 5% CO2, 95% RH for 24 h. 4. Reagent. Add 3uL CellTiter-Glo per well of Greiner 1536-well plates. 5. Incubation. Incubate plates at room temperature for 15 min., protect from light. 6. Detector. Luminescence measured using CCD-based camera (Viewlux). NOTES (numbers refer to Sequence numbers above; values are from representative experiments) 6. Luminescence Read: Clear filter; Exposure = 1 sec, Gain = High, Speed = Slow, Binning = 2X REFERENCES: 1. Inglese J, Shamu CE and Guy RK, Reporting data from high throughput screening of small molecule libraries, Nature Chemical Biology, 2007, 3(8): 438-441. doi.org/10.1038/nchembio0807-438 2. Yasgar A, Shinn P, Jadhav A, Auld DS, Michael S, Zheng W, Austin CP, Inglese J and Simeonov A, Compound Management for Quantitative High-Throughput Screening. J. Assoc. Lab. Auto., 2008, 13: 79-89. doi: 10.1016/j.jala.2007.12.004
In the case of `Clc1cccc(-c2noc3ncnc(NC4CCCCC4)c23)c1`, the Potency entry was “inactive”. With `Cc1ccc(C)c(NC(=O)Cn2c(=O)n(Cc3ccc4c(c3)OCO4)c(=O)c3ccc(C(=O)NC4CCCCC4)cc32)c1`, the Potency result is “inactive”.

As for `Cc1cc(C)c(NC(=O)Cn2c(=O)n(Cc3ccco3)c(=O)c3ccc(C(=O)NC4CCCC4)cc32)c(C)c1`, the Potency result was “inactive”. `CCN(CC)c1ccc(NC(=O)C2COc3ccc(OC)cc3C2)c(C)c1` (configuration not stated): the Potency entry was “inactive”. Turning to `Cc1ccc(CN2C(=O)C(O)(c3c(C)[nH]c4ccccc34)c3ccccc32)cc1` (configuration not stated), the Potency entry was “inactive”. In the case of `Cc1ccc(NC(=O)N2CCc3cc(S(=O)(=O)N4CCC(C)CC4)ccc32)cc1F`, the Potency entry was “inactive”. `CCc1ccc(C(=O)c2cn(CC(=O)Nc3ccc4c(c3)OCO4)c3ccc(CC)cc3c2=O)cc1`: the Potency was 14.5 µM (active).
